An excerpt weighted towards active compounds, which were near 4.7% of everything screened.
Efflux pump mplx: antifungal efflux pump inhibition, Nile Red retention | inhibition, % at 10 µM | 330,000 tested, 0.44% active | S. cerevisiae Candida pump triplex;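 active = plate passing quality check with inhibition over a set limit, or well fluorescence over plate mean plus 4 SD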;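 also: Nile Red retained in pooled yeast measured as flow cytometry median fluorescence; higher means more Nile Red kept so more efflux inhibition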
PABP1 MLLE inh: blocks PAM2 peptide binding to the PABP1 MLLE domain; GST-MLLE / FITC-PAM2 fluorescence polarization; inhibition, % at 20 µM; 360,000 tested, 0.36% active; AID 588489; in the data active = inhibition above about 35%, passing the limit was not always enough
UBC9 SUMO inh: inhibitors of human SUMOylation (UBC9). P63279. AID 2006. inhibition, % at 35 µM. HTRF SUMOylation assay, SAE1/SAE2 + UBC9, in vitro. 290,000 tested, 0.36% active; in the data active = inhibition above about 50%, passing the limit was not always enough; inconclusive = no clear call, values can overlap the other calls
Target sequence (P63279 whole entry, looked up): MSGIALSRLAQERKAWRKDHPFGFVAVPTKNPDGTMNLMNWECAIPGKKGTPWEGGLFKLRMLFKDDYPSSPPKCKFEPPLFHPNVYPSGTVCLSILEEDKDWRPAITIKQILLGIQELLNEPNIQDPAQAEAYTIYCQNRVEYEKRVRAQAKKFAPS
ALR H2O2 inh: human ALR oxidase inhibition via reduced H2O2 | inhibition, % (test concentration not listed) | purified ALR, DTT oxidation, H2O2 HRP-luminol luminescence | P55789 | 290,000 tested, 3.8% active;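 active = mean replicate inhibition above about 79%, with every replicate also reaching it, limit read from the data; inconclusive = only one of the two criteria met; inactive = mean below limit and not every replicate reaching it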
Target sequence (P55789 whole entry, looked up): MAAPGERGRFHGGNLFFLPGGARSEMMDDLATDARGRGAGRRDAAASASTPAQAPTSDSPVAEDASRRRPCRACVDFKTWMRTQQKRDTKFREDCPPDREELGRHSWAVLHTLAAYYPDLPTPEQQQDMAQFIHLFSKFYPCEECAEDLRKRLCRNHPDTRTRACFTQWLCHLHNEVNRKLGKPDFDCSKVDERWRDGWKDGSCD
eIF4H inh: inhibitors of RNA binding by human eIF4H | Q15056 | eIF4H fluorescence polarization binding assay | inhibition, % at 35 µM | 290,000 tested, 0.94% active;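 also: calls also rest on retests at 20 µM and on dose response follow-up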
PABP polyA inh: blocks human PABP binding to poly(A) RNA. fluorescence polarization. inhibition, % at 35 µM. 290,000 tested, 1% active;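 also: calls also rest on retests at 20 µM and on dose response follow-up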
Of the large screens only hits and unclear results are named; the others gave an inactive call. Unless noted, no rule for the calls is given here.

O=C(Nc1ccc(S(=O)(=O)Nc2ncccn2)cc1)c1ccc(S(=O)(=O)N2CCCC2)cc1	ALR H2O2 inh 96.1
CCN1/C(=C/C=C/c2sc3ccccc3[n+]2CC)Sc2ccccc21	ALR H2O2 inh 100 (no result: UBC9 SUMO inh, eIF4H inh, PABP polyA inh)
CN1CCc2c(sc(NC(=O)c3cc(Cl)sc3Cl)c2C(N)=O)C1	ALR H2O2 inh 97
CCn1c(COc2cc(C)ccc2C(C)C)nnc1SCC(=O)Nc1nccs1	none
CC1CCN(CC(O)CN2c3ccccc3Sc3ccccc32)CC1 (configuration not stated)	ALR H2O2 inh inconclusive
Cc1ccccc1SCC(=O)OCC(=O)Nc1ccc(N(C)C)cc1	ALR H2O2 inh 99
N=C(N)SCCc1cccc(CCSC(=N)N)c1	ALR H2O2 inh 98 (no result: UBC9 SUMO inh, eIF4H inh, PABP polyA inh)
O=S(=O)(c1ccc(F)cc1)N1CCN(Cc2cc3c(cc2Br)OCCO3)CC1	none (no result: UBC9 SUMO inh, eIF4H inh, PABP polyA inh)
COC(=O)c1cnc(Nc2nc(CN)cs2)nc1C(F)(F)F	none (no result: Efflux pump mplx, UBC9 SUMO inh, ALR H2O2 inh, eIF4H inh, PABP polyA inh)
COc1ccc(NC2CS(=O)(=O)CC2NCc2ccco2)cc1 (configuration not stated)	ALR H2O2 inh 99
O=C(Nc1cccc(OC(F)(F)F)c1)C1Cc2c(-c3cccc(F)c3)ccnc2O1 (configuration not stated)	none (no result: Efflux pump mplx, UBC9 SUMO inh, ALR H2O2 inh, eIF4H inh, PABP polyA inh)
CCOC(=O)c1sc(NC(=O)CSC(=S)N2CCOCC2)nc1C	none
O=C(COC(=O)/C=C/c1ccc([N+](=O)[O-])cc1)Nc1ccc2[nH]c(=O)[nH]c2c1	none (no result: Efflux pump mplx, UBC9 SUMO inh, ALR H2O2 inh, eIF4H inh, PABP polyA inh)
COc1ccc(-c2cc(=O)c3cc(OC)ccc3o2)cc1	none
Nc1ccc(CCc2ccc(N)cc2)cc1	ALR H2O2 inh 85.4 (no result: UBC9 SUMO inh, eIF4H inh, PABP polyA inh)
Cc1cc(C)n2nc(C(=O)Nc3ccc4c(c3)CCC4)nc2n1	eIF4H inh 2.1
Cc1cc(NC(=O)CSCC(=O)N2CCN(c3ccccc3)CC2)no1	ALR H2O2 inh 99 (no result: UBC9 SUMO inh, eIF4H inh, PABP polyA inh)
c1ccc(-n2cnc3cc(NCc4cccs4)ccc32)cc1	ALR H2O2 inh 97.3
CCSc1nc(N2CCOCC2)c2c(c1C#N)CC(C)(C)N(C)C2	none (no result: ALR H2O2 inh)
C/C(=N\NS(=O)(=O)c1ccc([N+](=O)[O-])cc1)c1c[nH]c2ccccc12	none
CCN1CCN(C(=O)CS(=O)Cc2nc(-c3ccc(OC)cc3)oc2C)CC1 (configuration not stated)	ALR H2O2 inh 99
CC(C)CCN1C(=O)c2ccc(C(=O)Nc3ccccn3)cc2C1=O	none
O=C(O)c1cc(N/N=C/c2ccc(N3CCOCC3)cc2)ccc1Cl	ALR H2O2 inh 97
O=C(c1ccc(Cl)cc1)C(CN1CCCCC1)c1ccccc1 (configuration not stated)	ALR H2O2 inh 97
CCCCSc1nc2ccc(Nc3nc(N4CCOCC4)nc(N4CCOCC4)n3)cc2s1	ALR H2O2 inh 89.9
COc1cc(-c2nc3cnccn3c2Nc2ccccc2)ccc1O	ALR H2O2 inh inconclusive
Cc1ccc(-c2nc3cnccn3c2Nc2c(C)cccc2C)o1	PABP1 MLLE inh 39.2, ALR H2O2 inh 98.1
COc1cc(C(O)c2nc(-c3ccc(F)cc3OC)cs2)ccc1F (configuration not stated)	none (no result: Efflux pump mplx, UBC9 SUMO inh, ALR H2O2 inh, eIF4H inh, PABP polyA inh)
N#CCC(=O)N1CCN(C=O)CC1	none
N#Cc1c(-c2ccco2)nc(SCc2ccc(F)cc2)[nH]c1=O	none
CCOc1cc(/C=C(\C#N)C(=O)NCc2cccnc2)ccc1O	ALR H2O2 inh 88
O=C(CCCCC(=O)Nc1ccc(F)cc1)Nc1ccc(F)cc1	none
CCC(C)c1c(O)nc(SCC(=O)Nc2ccccc2)[nH]c1=O (configuration not stated)	ALR H2O2 inh 99
COCCNc1c2c(nc3ccccc13)CCC2	none
CC1(C(=O)Nc2ccc(F)cc2F)CCN1C(=O)CCC1CCCC1 (configuration not stated)	none (no result: Efflux pump mplx, UBC9 SUMO inh, ALR H2O2 inh, eIF4H inh, PABP polyA inh)
COc1ccc(/C=C/c2cc(=O)c3cc(Cl)ccc3o2)cc1	ALR H2O2 inh 97.0
O=C(NC(c1ccccc1)c1ccccc1)C1(c2cccs2)CCOCC1	eIF4H inh inconclusive, PABP polyA inh 1.4
COc1cccc(C(C2=C(O)CC(C)(C)CC2=O)C2C(=O)CC(C)(C)CC2=O)c1 (configuration not stated)	ALR H2O2 inh 98
CCC(/C=C1\Sc2ccc(OC)cc2N1CC)=C\c1sc2ccc(OC)cc2[n+]1CCCS(=O)(=O)[O-]	ALR H2O2 inh 97

Screens as filed in PubChem.
